This is an account of results in PubChem BioAssay AID2806 (Sanford-Burnham Center for Chemical Genomics, 2010).

As a reminder, the inhibition is the drop in the measured response relative to a control, in per cent.

The campaign covered roughly 330,000 compounds. About 660 (0.2%) were called active. For the sample, actives were picked, then their nearest neighbours and some compounds at random. Values without a mark were called inactive.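 Rule for the calls: active = inhibition of at least 40% at 10 µM in the primary screen; inactive = the rest.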

The assay deals with intestinal alkaline phosphatase [Mus musculus]. Briefly: inhibitors of mouse IAP, primary screen, biochemical, luminescence, uHTS (AID 2806).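 Note: plate controls were DMSO with enzyme for no effect and no enzyme wells for full effect.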 The settings on record: purified mouse IAP, CDP-Star luminescence, 30 min; at 10 µM; stronger effect = higher value.
`Cc1ccccc1OCC(=O)N(Cc1cccc(F)c1)C1CCS(=O)(=O)C1` (configuration not stated): the inhibition was -3.3%.

As for `Cc1cccc(OCC(O)Cn2c(N3CCCCC3)nc3c2c(=O)[nH]c(=O)n3C)c1` (configuration not stated), the inhibition was -1.1%.

For the molecule `OCC[C@H]1C[C@@H](O)[C@H](O)[C@@]2(OCCc3ccccc32)O1`, the inhibition was 8.9%.

Turning to `Clc1ccc(CSc2nnc3c(n2)[nH]c2ccccc23)cc1`, the inhibition is 12.9%.

As to `COc1cc(/C=C/C(=O)O)cc(S(=O)(=O)Nc2ccccc2C(=O)NCCc2ccccc2)c1OC`, the inhibition was -5.2%.

With `CCOc1ccc(N2C(=O)CN(c3cccc4ccccc34)C2=S)cc1`, the inhibition is -14.2%.

`Cc1ccc(S(=O)(=O)NCCSC(C)(C)C)cc1`: the inhibition was -3.9%.

Regarding `Cc1ccccc1CN1C[C@@H]2C[C@@H](c3ccc4nsnc4c3)N3CCC[C@@]23C1=O`, the inhibition was 4%.

Turning to `C=CCNC(=S)NNC(=O)COc1c(Cl)cc(Cl)cc1Cl`, the inhibition was 2.2%.

With `CCN(c1ccccc1)S(=O)(=O)c1ccc2[nH]c(=O)[nH]c2c1`, the inhibition was 52.1% (active).

Regarding `O=C(O)c1ccccc1OCc1ccccc1Cl`, the inhibition was 6.6%.

As for `O=C(c1cc2ccccc2o1)N1CCN(S(=O)(=O)c2ccc(Cl)s2)CC1`, the inhibition is -5.4%.

With `COc1ccc(OC)c(-c2csc(NC(=O)COC(=O)C3CC3)n2)c1`, the inhibition was 6.9%.

As to `O=[N+]([O-])c1cc(Cl)cc(/C=N/NC(=S)Nc2cc(S(=O)(=O)N3CCOCC3)ccc2Cl)c1O`, the inhibition was 40.5% (active).

For the molecule `NC(=O)c1ccsc1NC(=O)c1ccco1`, the inhibition is 0.1%.

Regarding `CCNc1c(NS(=O)(=O)c2ccc(C3CCCCC3)cc2)c(=O)oc2ccccc12`, the inhibition was 6%.

For `CC(NC(=O)c1ccccc1C(=O)O)c1ccc(-n2ccnc2)cc1` (configuration not stated), the inhibition is 0.1%.

In the case of `O=C(CCCN1C(=O)/C(=C/c2cccs2)SC1=S)Nc1ccc(O)cc1`, the inhibition was 10.9%.

For `Cc1ccc2c(c1)NC(=O)[C@@]1(C)[C@@H](c3ccccc3)[C@H]3COc4ccc(Cl)cc4[C@@H]3N1C2=O`, the inhibition is -2.6%.

Turning to `CCOc1ccc2[nH]c(C(=O)N/N=C/c3cccc(OC)c3OC)cc2c1`, the inhibition is 10.1%.

As to `CC(=O)Nc1ccc(C(=O)/C=C/c2ccc[nH]2)cc1`, the inhibition is 1.1%.

Turning to `Cc1occc1-c1nnc(SCC(=O)NC2CCCCC2)o1`, the inhibition is -1.8%.

For `CCC(=O)Nc1ccc(-c2ccc(N3CCCCC3)nn2)cc1`, the inhibition is 6.7%.

Consider `Cc1cccc(N)c1SC1CCCCC1O` (configuration not stated), for which the inhibition was 2.7%.

`COC(=O)CN(c1nc(C)c(Cl)c(OC)n1)S(=O)(=O)c1ccc(C)cc1`: the inhibition was 0.2%.

Take `COc1ccccc1-n1cn[nH]c1=S`: the inhibition is 1.9%.

In the case of `O=S(=O)(c1ccc(NC(=S)NN=C(C2CC2)C2CC2)cc1)N1CCOCC1`, the inhibition was 37.7%.

`Cc1c(NC(=O)C(=O)N/N=C/c2cccs2)c(=O)n(-c2ccccc2)n1C`: the inhibition was 5.7%.

`COc1ccccc1CNC(=O)CSc1nc(=O)n(Cc2ccncc2)c2c1CCC2`: the inhibition is -1.4%.

On to `Cc1ccccc1C(OCCN(C)C)C1CCCCC1` (configuration not stated), for which the inhibition is -6%.

Regarding `CN1C(=O)/C(=C/c2ccco2)SC1=Nc1cccc(C(=O)O)c1`, the inhibition is 9.6%.

For the molecule `O=C(c1ccc(Cl)cc1)N1N=C(c2ccccn2)CC1(O)C(F)(F)F` (configuration not stated), the inhibition is -4%.

Take `C[C@H]1CN([C@@H](C)CO)C(=O)Cc2cc(NC(=O)Cc3ccccc3)ccc2O[C@H]1CN(C)S(=O)(=O)c1cccs1`: the inhibition is -5.4%.

As for `CN(C(=O)CSc1nnc(N)s1)c1c(N)n(Cc2ccccc2)c(=O)[nH]c1=O`, the inhibition was 3.6%.

On to `O=C(CNS(=O)(=O)c1ccccc1)N1CCN(C(=O)c2ccco2)CC1`, for which the inhibition was 2.1%.

With `CC(=O)N1c2ccc(S(=O)(=O)N3CCC(C(=O)NC4CCCC(C)C4C)CC3)cc2CC1C` (configuration not stated), the inhibition is -23.1%.

Turning to `CCCCCCCCCOC1OC(CO)C(O)C(O)C1NC(C)=O` (configuration not stated), the inhibition is 3.6%.
